NOMO-1 viab: STK33 inhibitor candidate reducing NOMO-1 cell viability | NOMO-1 AML viability, CellTiter-Glo luminescence, 72 h | AID 2330 | 7.5% of 37,000 active | inhibition, % (test concentration not listed); in the data active = inhibition above about 80%; inconclusive = no clear call, values can overlap the other calls
PD-1 reverse act: activators reversing PD-1 mediated T-cell inhibition | primary human CD4 T cells, PD-L1 beads, CellTiter-Glo 96 h | activation, % (test concentration not listed) | 29,000 tested, under 10 active; call rule not given here;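 also: 0% = median vehicle wells and 100% = positive control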
Hedgehog inh: Sonic Hedgehog pathway inhibition; Shh-LIGHT2 Gli-luciferase reporter, 30 h; inhibition, % (no concentration beside the values); 2.1% of 22,000 active;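 active = mean inhibition across valid replicates above about 65%, limit read from the data; inconclusive = mean under the limit, yet half or more replicates past it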;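 also: pathway switched on by Shh-conditioned medium diluted 1 in 25 in low serum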
* hit, by the source's call; ? = inconclusive; · = no result given. Hits are enriched below; roughly 7.7% of the tested compounds scored in any of these assays.

SMILES	NOMO-1 viab	PD-1 reverse act	Hedgehog inh
CS(=O)(=O)N(CC(=O)Nc1ccc(Br)cc1)c1cccc(C(F)(F)F)c1	46	-5	·
C[C@@H]1CN([C@H](C)CO)C(=O)Cc2cc(NC(=O)CCN3CCOCC3)ccc2O[C@@H]1CN(C)Cc1ccc(C(=O)O)cc1	-6	1	-32
C[C@@H]1CN([C@@H](C)CO)C(=O)c2cccc(NC(=O)Nc3ccc4c(c3)OCO4)c2O[C@H]1CN(C)Cc1ccc(Oc2ccccc2)cc1	95*	0	-35
COc1ccc(-c2nc(C#N)c(NCCN3CCOCC3)o2)cc1	-17	·	·
Cc1ccc(S(=O)(=O)Nc2ccc3c(c2)C(=O)N([C@@H](C)CO)C[C@@H](C)[C@H](CN(C)Cc2ccc(Oc4ccccc4)cc2)O3)cc1	57	·	30
C[C@@H]1CN([C@@H](C)CO)C(=O)Cc2cc(NS(C)(=O)=O)ccc2O[C@@H]1CN(C)CC1CCCCC1	1	·	-19
Cc1ccc(C(C)C)c(OC(=O)CS(=O)c2ccc(C(F)(F)F)cc2[N+](=O)[O-])c1 (configuration not stated)	130*	-12	·
COc1ccc(CN2C(=O)c3cccc4cccc(c34)C2=O)cc1S(=O)(=O)N1CCCCC1	59	·	·
Cc1ccc(S(=O)(=O)N(C)C[C@H]2Oc3ccc(NC(=O)Nc4ccc(C(F)(F)F)cc4)cc3C(=O)N([C@H](C)CO)C[C@@H]2C)cc1	126*	·	-17
Cc1ccc2ccc(C(Nc3ccccn3)c3ccc(C(C)C)cc3)c(O)c2n1 (configuration not stated)	108*	-14	·
O=[N+]([O-])c1ccc(S(=O)(=O)CC(CN2CCOCC2)N2CCOCC2)cc1 (configuration not stated)	102*	-10	·
N#CC(=C1SCCCCS1)S(=O)(=O)c1ccc(Cl)cc1	29	2	2
COc1ccc(CN(C)C[C@@H]2Oc3ccc(NC(=O)Nc4ccc(C(F)(F)F)cc4)cc3CC(=O)N([C@H](C)CO)C[C@@H]2C)cc1	118*	-1	·
COc1cc(-c2oc3cc(O)cc(O)c3c(=O)c2OC2OC(CO)C(O)C(O)C2O)ccc1O (configuration not stated)	0	1	-18
C[C@H](CO)N1C[C@H](C)[C@H](CN(C)Cc2ccc(C(F)(F)F)cc2)Oc2c(NC(=O)Nc3cccc4ccccc34)cccc2C1=O	112*	-5	-12
C[C@@H]1CN([C@@H](C)CO)C(=O)c2cc(NC(=O)Nc3ccc4c(c3)OCO4)ccc2O[C@H]1CN(C)Cc1ccc(Cl)c(Cl)c1	95*	-1	38
O=C(/C=C/c1ccccc1)c1ccc(O)cc1	105*	·	-13
CC(C)(CO)NC(=O)c1sc2ccccc2c1Cl	25	-1	·
C=C1CC[C@@H]2[C@](C)(CO)[C@H](O)CC[C@@]2(C)[C@@H]1CC(O)C1=CCOC1=O (some centres not stated)	106*	-6	28
CCOC(=O)c1cnc2ccc(OCC)cc2c1N(C)Cc1ccccc1	96*	-3	13
C[C@@H]1CN([C@H](C)CO)C(=O)c2cccc(NC(=O)c3ccc(-c4nccs4)cc3)c2O[C@@H]1CN(C)S(=O)(=O)c1ccccc1	3	-1	17
C[C@H](CO)N1C[C@H](C)[C@H](CN(C)Cc2ccc(Cl)c(Cl)c2)Oc2ccc(NC(=O)NC3CCCCC3)cc2CC1=O	100*	-1	15
C[C@@H]1CN([C@@H](C)CO)C(=O)c2cccc(NC(=O)Nc3ccc(C(F)(F)F)cc3)c2O[C@H]1CN(C)C(=O)NC1CCCCC1	73	-3	-32
CSC(SC)=C(C#N)C(=O)c1cccc(C(F)(F)F)c1	123*	-2	-6
Cc1c(Cl)cccc1NC(=O)CN(c1ccc(I)cc1)S(C)(=O)=O	15	1	·
SMILES	NOMO-1 viab	PD-1 reverse act	Hedgehog inh
C[C@@H]1CN([C@H](C)CO)C(=O)c2cc(NC(=O)C3CCCCC3)ccc2O[C@@H]1CN(C)Cc1ccc(C(=O)Nc2ccccc2N)cc1	?	-1	·
C[C@@H]1CN([C@H](C)CO)C(=O)c2cc(NC(=O)Cc3ccccc3)ccc2O[C@H]1CN(C)Cc1ccc2c(c1)OCO2	6	1	·
NC(=O)CSc1nnc(Cc2ccccc2)n1-c1ccccc1	29	1	·
CC(C)(C)C(=O)CSc1ncnc2sc3c(c12)CCCC3	20	-2	·
C[C@H]1CN([C@@H](C)CO)C(=O)Cc2cc(NC(=O)Nc3ccccc3)ccc2O[C@@H]1CN(C)Cc1ccc(Oc2ccccc2)cc1	58	1	14
COc1ccccc1OCC(O)Cn1cnc2ccccc21 (configuration not stated)	3	-3	·
Cc1cc(C(=O)Nc2cccc3c2O[C@H](CN(C)Cc2ccc(C(=O)Nc4ccccc4N)cc2)[C@@H](C)CN([C@H](C)CO)C3=O)n(C)n1	63	-1	·
COc1ccc(C)cc1S(=O)(=O)N(CC(=O)O)c1cc(C)cc(C)c1	-13	1	·
COc1ccc(S(=O)(=O)N(C)C[C@H]2Oc3ccc(NC(=O)Nc4ccc(C(F)(F)F)cc4)cc3C(=O)N([C@@H](C)CO)C[C@H]2C)cc1	60	1	-3
C[C@@H]1O[C@H]2Oc3c(-c4ccc(O)cc4)oc4cc(O)c(c(O)c4c3=O)-c3cc(ccc3O)/C=C\C(=O)OC[C@H]3O[C@@H](O[C@H]([C@H]1O)[C@H]2O)[C@H](O)[C@@H](O)[C@@H]3O	2	0	14
C[C@@H]1CCCCO[C@@H](CN(C)Cc2ccc(C(=O)Nc3ccccc3N)cc2)[C@@H](C)CN([C@H](C)CO)C(=O)c2cc(NS(=O)(=O)c3ccc(Cl)cc3)ccc2O1	127*	0	·
OC(CNCc1ccccc1)Cn1c2ccccc2c2ccccc21 (configuration not stated)	111*	·	·
COC(=O)c1ccccc1NC(=O)c1ccc(NC(=O)C(C)Oc2ccccc2)cc1 (configuration not stated)	0	2	·
CC(C)(c1ccc(NS(=O)(=O)C(F)(F)F)cc1)c1ccc(C(C)(C)c2cccc(NS(=O)(=O)C(F)(F)F)c2)cc1	15	1	37
C[C@H](CO)N1C[C@H](C)[C@H](CN(C)Cc2ccc(C(F)(F)F)cc2)Oc2ccc(NC(=O)Cc3cn(C)c4ccccc34)cc2C1=O	22	-3	·
Cc1ccc(S(=O)(=O)N(C)C[C@H]2Oc3c(NC(=O)Nc4ccccc4)cccc3C(=O)N([C@H](C)CO)C[C@H]2C)cc1	3	0	32
O=C1C(=O)N(Cc2ccco2)C(c2ccc(Cl)cc2)C1C(=O)c1cc2ccccc2o1 (configuration not stated)	5	-1	·
O=C(CSc1nc(-c2ccccc2)cc(C(F)(F)F)n1)N1CCCc2ccccc21	17	1	·
N#CCCn1c(CC(N)=O)nc2ccccc21	8	·	·
CCOC(=O)CSc1ncnc2c1sc1nc3c(cc12)COC(C)(C)C3	-7	0	·
C[C@@H]1CN([C@H](C)CO)C(=O)Cc2cc(NC(=O)NC3CCCCC3)ccc2O[C@H]1CN(C)Cc1ccc(C(=O)Nc2ccccc2N)cc1	16	-1	·
Cc1ccc2c(c1)C(C)(C)C1(C)N(Cc3ccccc3)C(=O)CN21 (configuration not stated)	9	2	·
CCN(CC(=O)Nc1cccc(Cl)c1C)S(=O)(=O)c1ccc(F)cc1	20	·	·
